# According to the supplement of paper PMC9262897, “Low-cost anti-mycobacterial drug discovery using engineered E. coli” (Nature Communications, 2022):
# Structures can show the parent of a compound that is named as a salt. ± gives the standard deviation of the averaged measurements.
# Assays:
# Assay in all cases: growth (OD600 after 10 h); higher = more growth (less inhibition)
# [1] = test system: E. coli TESEC Alr+ wild-type control; settings: compound 0.1 mM; raw OD600 reference: median of DMSO wells 0.241, cell-free background 0.041
# Experimental: (§1)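 TESEC Mtb Alr E. coli, or the Alr+ wild-type control, in 384-well plates with Prestwick library compounds at 0.1 mM and 1% DMSO, across arabinose induction levels of 1E3 to 1E7 nM. Growth is read as OD600 after 10 h at 37 °C in triplicate biological replicates.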
# [2] = test system: E. coli TESEC Mtb Alr; settings: compound 0.1 mM
# Experimental: as §1
# [3] = test system: E. coli TESEC Mtb Asd; settings: compound 0.1 mM
# Experimental: (§2)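 TESEC E. coli strains in which the native enzyme is deleted and replaced by arabinose-inducible Mtb Asd, DapB, CysH or TrpD, each grown in its selective medium. Strains were screened against the Prestwick library at 0.1 mM and 1% DMSO in 384-well format at low and high arabinose induction. Growth is read as OD600 after 10 h in triplicate.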
# [4] = test system: E. coli TESEC Alr+ wild-type control; settings: compound 0.1 mM; raw OD600 reference: median of DMSO wells 0.49, cell-free background 0.052
# Experimental: (§3)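 TESEC Mtb Alr E. coli (ΔaraC ΔtolC ΔentC Δalr ΔdadX, arabinose-inducible Mtb Alr) or the Alr+ wild-type control strain, grown in defined M9-fructose medium without D-alanine in 96-well plates with Prestwick library compounds at 0.1 mM and 1% DMSO. Low Alr induction is 0.1 µM arabinose and high induction is 10 mM arabinose.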
# [5] = test system: E. coli TESEC Mtb Alr; settings: compound 0.1 mM; remark: listed apart in the source
# Experimental: as §3
# [6] = test system: E. coli TESEC Mtb DapB; settings: compound 0.1 mM
# Experimental: as §2
# [7] = arabinose 1000 nM, raw OD600 reference: median of DMSO wells 0.294, cell-free background 0.041
# [8] = arabinose 10000 nM, raw OD600 reference: median of DMSO wells 0.264, cell-free background 0.041
# [9] = arabinose 100000 nM, raw OD600 reference: median of DMSO wells 0.201, cell-free background 0.041
# [10] = arabinose 1000000 nM, raw OD600 reference: median of DMSO wells 0.193, cell-free background 0.041
# [11] = arabinose 10000000 nM, raw OD600 reference: median of DMSO wells 0.146, cell-free background 0.041
# [12] = arabinose induction (level): High, raw OD600 reference: median of DMSO wells 0.331, cell-free background 0.041
# [13] = arabinose induction (level): Low, raw OD600 reference: median of DMSO wells 0.417, cell-free background 0.041
# [14] = arabinose 100 nM, raw OD600 reference: median of DMSO wells 0.413, cell-free background 0.052
# [15] = arabinose 10000000 nM, raw OD600 reference: median of DMSO wells […], cell-free background 0.052
# [16] = arabinose induction (level): High, raw OD600 reference: median of DMSO wells […], cell-free background 0.041
# [17] = arabinose induction (level): Low, raw OD600 reference: median of DMSO wells 0.227, cell-free background 0.041
Compound,growth [1],"growth [2, 7]","growth [2, 8]","growth [2, 9]","growth [2, 10]","growth [2, 11]","growth [3, 12]","growth [3, 13]",growth [4],"growth [5, 14]","growth [5, 15]","growth [6, 16]","growth [6, 17]"
CC(C)NNC(=O)c1ccncc1 [Iproniazide phosphate],0.253 ± 0.0043,0.276 ± 0.0095,0.27 ± 0.0057,0.219 ± 0.033,0.188 ± 0.007,0.153 ± 0.0052,0.359 ± 0.057,0.43 ± 0.014,0.496 ± 0.095,0.417 ± 0.007,0.374 ± 0.011,–,–
CC(=O)N[C@@H](CC(=O)N[C@@H](CCC(=O)O)C(=O)O)C(=O)O [Spaglumic acid],0.237 ± 0.0082,0.289 ± 0.013,0.284 ± 0.015,0.197 ± 0.0095,0.198 ± 0.0026,0.143 ± 0.0028,0.227 ± 0.021,0.426 ± 0.026,–,0.434 ± 0.0089,0.327 ± 0.0062,–,–
CC(=O)OCC(=O)[C@@]1(OC(C)=O)[C@@H](C)C[C@H]2[C@@H]3C[C@H](F)C4=CC(=O)C=C[C@]4(C)[C@@]3(F)[C@@H](O)C[C@@]21C [Diflorasone Diacetate],0.159 ± 0.0032,0.178 ± 0.0085,0.162 ± 0.0026,0.194 ± 0.014,0.112 ± 0.0026,0.17 ± 0.0046,0.263 ± 0.03,0.228 ± 0.008,–,0.394 ± 0.014,0.289 ± 0.0096,–,–
NC[C@@H]1O[C@H](O[C@H]2[C@@H](O)[C@H](O[C@@H]3[C@@H](O)[C@H](N)C[C@H](N)[C@H]3O[C@H]3O[C@H](CO)[C@@H](O)[C@H](O)[C@H]3N)O[C@@H]2CO)[C@H](N)[C@@H](O)[C@@H]1O [Paromomycin sulfate],0.251 ± 0.0064,0.327 ± 0.0078,0.275 ± 0.0073,0.19 ± 0.0041,0.19 ± 0.013,0.163 ± 0.0039,0.496 ± 0.0058,0.447 ± 0.027,–,0.405 ± 0.014,0.333 ± 0.0043,–,–
Cc1noc(NS(=O)(=O)c2ccc(N)cc2)c1C [Sulfisoxazole],0.248 ± 0.0068,0.274 ± 0.021,0.203 ± 0.0055,0.213 ± 0.042,0.12 ± 0.0019,0.149 ± 0.0027,0.308 ± 0.035,0.386 ± 0.073,–,0.424 ± 0.012,0.313 ± 0.019,–,–
CN1CCC(=C2c3ccccc3Sc3ccccc32)CC1 [Pimethixene maleate],0.0726 ± 0.0016,0.0585 ± 0.013,0.0419 ± 0.00051,0.0556 ± 0.0055,0.0414 ± 0.00026,0.05003 ± 0.00025,0.118 ± 0.028,0.161 ± 0.0073,–,0.362 ± 0.078,0.0659 ± 0.0097,–,–
Cc1scc2c1N(C(=O)CN1CCN(C)CC1)c1ccccc1NC2=O [Telenzepine dihydrochloride],0.242 ± 0.0054,0.309 ± 0.0066,0.241 ± 0.0053,0.208 ± 0.012,0.162 ± 0.0049,0.153 ± 0.0031,0.321 ± 0.083,0.442 ± 0.025,–,0.407 ± 0.011,0.338 ± 0.0097,–,–
C[C@H]1[C@H](NC(=O)/C(=N\OC(C)(C)C(=O)O)c2csc(N)n2)C(=O)N1S(=O)(=O)O [Aztreonam],0.161 ± 0.011,0.0624 ± 0.0045,0.0463 ± 0.0008,0.136 ± 0.014,0.177 ± 0.005,0.172 ± 0.0037,0.161 ± 0.009,0.11 ± 0.0038,–,0.0511 ± 0.0047,0.277 ± 0.016,–,–
COc1ccc2c(c1)N(C[C@H](C)CN(C)C)c1ccccc1S2 [Methotrimeprazine maleat salt],0.187 ± 0.0042,0.25 ± 0.015,0.274 ± 0.015,0.2 ± 0.0049,0.139 ± 0.0095,0.179 ± 0.002,0.131 ± 0.0046,0.2312 ± 0.0023,–,0.402 ± 0.0072,0.282 ± 0.02,–,–
O=C(O)Cc1ccccc1Nc1c(Cl)cccc1Cl [Diclofenac sodium],0.1279 ± 0.00065,0.137 ± 0.0017,0.132 ± 0.0064,0.149 ± 0.006,0.103 ± 0.004,0.131 ± 0.0017,0.172 ± 0.014,0.179 ± 0.01,–,0.329 ± 0.037,0.214 ± 0.015,–,–
COc1cc(N)c(Cl)cc1C(=O)NC1CCN(CCCOc2ccc(F)cc2)CC1OC (stereo not given) [Cisapride],0.2147 ± 0.0012,–,–,–,–,–,0.222 ± 0.017,0.357 ± 0.041,0.552 ± 0.1,0.41 ± 0.011,0.458 ± 0.038,0.171 ± 0.003,0.186 ± 0.0052
CC(=O)OCC(=O)[C@@]1(O)CC[C@H]2[C@@H]3CCC4=CC(=O)CC[C@]4(C)[C@@]3(F)[C@@H](O)C[C@@]21C [Fludrocortisone acetate],0.188 ± 0.0026,0.235 ± 0.021,0.255 ± 0.012,0.141 ± 0.0083,0.1074 ± 0.0007,0.128 ± 0.0027,0.249 ± 0.066,0.37 ± 0.092,–,0.401 ± 0.0079,0.229 ± 0.02,–,–
O=c1[nH]c(=O)n([C@H]2C[C@H](O)[C@@H](CO)O2)cc1F [Floxuridine],0.0553 ± 0.00059,–,–,–,–,–,0.088 ± 0.0059,0.0873 ± 0.011,0.356 ± 0.0098,0.387 ± 0.0052,0.0748 ± 0.0061,0.129 ± 0.0019,0.165 ± 0.0032
COc1ccc(C(Cl)=C(c2ccc(OC)cc2)c2ccc(OC)cc2)cc1 [Chlorotrianisene],0.242 ± 0.0055,0.306 ± 0.018,0.2565 ± 0.0023,0.189 ± 0.013,0.208 ± 0.013,0.168 ± 0.049,0.281 ± 0.037,0.264 ± 0.019,–,0.443 ± 0.02,0.407 ± 0.019,–,–
CC(=O)NC[C@H]1CN(c2ccc(N3CCOCC3)c(F)c2)C(=O)O1 [Linezolid],0.047 ± 0.0002,–,–,–,–,–,0.072 ± 0.0052,0.0786 ± 0.0075,0.0669 ± 0.00098,0.135 ± 0.055,0.0531 ± 0.0013,0.0899 ± 0.0032,0.0871 ± 0.0054
